# The supplement of paper PMC8253809
# Key:
# Assay in all cases: growth inhibition (% activity, log2 RLU normalised to DMSO / staurosporine); higher = more growth inhibition
# Settings in all cases: 33 µM
# DIPGX29 = test system: DIPGX29 (H3.3 K27M diffuse intrinsic pontine glioma line)
# How it was run: (§1)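 For each approved drug, the growth-inhibition value is the replicate median of per-plate normalised CellTiter-Glo data. Luminescence was log2-transformed and expressed as % activity between solvent and positive control wells. Drugs were applied in triplicate at a single final concentration of about 33 μM for 7 days at 37 °C, 5% CO2 to pHGG cell lines and H9-derived neural stem cells.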
# DIPGX37 = test system: DIPGX37 (H3.3 K27M diffuse intrinsic pontine glioma line)
# How it was run: as §1
# DIPGX7 = test system: DIPGX7 (H3.3 K27M diffuse intrinsic pontine glioma line)
# How it was run: as §1
# DIPGX9 = test system: DIPGX9 (diffuse intrinsic pontine glioma line)
# How it was run: as §1
# HGGX39 = test system: HGGX39 (paediatric high-grade glioma line)
# How it was run: as §1
# HGGX6 = test system: HGGX6 (H3.3 G34R paediatric high-grade glioma line)
# How it was run: as §1
# HNSC = test system: HNSC
# How it was run: as §1
# SUDIPGIV = test system: SUDIPGIV (diffuse intrinsic pontine glioma line)
# How it was run: as §1
# SUDIPGVI = test system: SUDIPGVI (diffuse intrinsic pontine glioma line)
# How it was run: as §1
# SUDIPGXIII = test system: SUDIPGXIII (diffuse intrinsic pontine glioma line)
# How it was run: as §1
Structure (SMILES),growth inhibition (DIPGX29),growth inhibition (DIPGX37),growth inhibition (DIPGX7),growth inhibition (DIPGX9),growth inhibition (HGGX39),growth inhibition (HGGX6),growth inhibition (HNSC),growth inhibition (SUDIPGIV),growth inhibition (SUDIPGVI),growth inhibition (SUDIPGXIII)
COc1ccc(O)cc1,-0.0157%,0.851%,0.553%,0.0566%,-0.798%,0.118%,0.201%,-3.15%,-3.4%,0.564%
CC(C)c1nc(CN(C)C(=O)N[C@H](C(=O)N[C@@H](Cc2ccccc2)C[C@H](O)[C@H](Cc2ccccc2)NC(=O)OCc2cncs2)C(C)C)cs1,1.73%,2.67%,2.88%,1.93%,5.32%,2.08%,5.1%,-1.31%,-0.349%,-0.136%
CC/C(=C(/CC)c1ccc(O)cc1)c1ccc(O)cc1,-0.353%,0.261%,1.61%,0.802%,-1.26%,-0.016%,-1.62%,0.624%,0.165%,-10.6%
CCc1c(Cl)c(O)c(Cl)c(O)c1C(=O)O[C@H]1[C@H](O)[C@H](OC)[C@H](OC/C2=C\C=C\C[C@H](O)/C(C)=C/[C@H](CC)[C@@H](O[C@@H]3OC(C)(C)[C@@H](OC(=O)C(C)C)[C@H](O)[C@@H]3O)/C(C)=C/C(C)=C/C[C@@H]([C@@H](C)O)OC2=O)O[C@@H]1C,0.669%,2.16%,0.835%,-0.411%,9.09%,0.0636%,11.6%,3.19%,2.46%,0.498%
COC(=O)Nc1nc2cc(Sc3ccccc3)ccc2[nH]1,6.86%,10.3%,8.12%,9.42%,10.7%,10.1%,77%,10.8%,4.78%,3.48%
c1ccc(CN(CC2=NCCN2)c2ccccc2)cc1,1.93%,1.36%,0.575%,3.38%,1.53%,0.0328%,0.623%,-2.17%,3.06%,0.969%
CC(C)NCC(O)c1cc(O)cc(O)c1 (stereo not given),-0.101%,1.67%,1.75%,1.82%,2.87%,-1.68%,27.3%,2.27%,-0.181%,-0.215%
CS(=O)(=O)c1ccc([C@@H](O)[C@@H](CF)NC(=O)C(Cl)Cl)cc1,3.83%,-0.106%,1.63%,2.53%,12.9%,5.33%,15.9%,24.6%,2.59%,38%
CO[C@@]1(NC(=O)C(C(=O)O)c2ccc(O)cc2)C(=O)N2C(C(=O)O)=C(CSc3nnnn3C)CO[C@@H]21 (stereo not given in full),-1.75%,-0.992%,-0.554%,-0.636%,-0.0428%,0.31%,-3.08%,-1.1%,0.787%,-4.5%
Cc1cccc(C)c1OCC(=O)N[C@@H](Cc1ccccc1)[C@@H](O)C[C@H](Cc1ccccc1)NC(=O)[C@H](C(C)C)N1CCCNC1=O,-0.115%,1.21%,-0.846%,1.07%,-0.0767%,1.3%,0.148%,-2.8%,-1.16%,-0.606%
CNCCc1ccccn1,0.924%,1.45%,1.21%,1.11%,2.84%,1.49%,1.31%,1.96%,4.33%,-0.14%
CC(=O)[C@H]1CC[C@H]2[C@@H]3CCC4=CC(=O)CC[C@]4(C)[C@H]3CC[C@]12C,1.09%,3.02%,4.3%,2%,4.64%,5.84%,2.02%,-1.26%,1.04%,1.18%
Oc1c(Cl)cc(Cl)c2cccnc12,4.67%,3.08%,4.55%,5.64%,6.44%,-1.25%,44.3%,3.67%,4.23%,2.6%
CCOC(=O)c1c(C)n(C)c2ccc(O)cc12,0.475%,0.373%,0.137%,-1.16%,1.77%,1.27%,-0.219%,0.902%,-0.0936%,-1.54%
CN(CCOc1ccc(NS(C)(=O)=O)cc1)CCc1ccc(NS(C)(=O)=O)cc1,-2.77%,-1.46%,0.833%,-2.46%,-2.37%,-1.41%,-6.33%,-2.75%,-13.8%,0.844%
CC(=O)O[C@H]1CC[C@@]2(C)C(=CC[C@@H]3[C@@H]2CC[C@]2(C)C(c4cccnc4)=CC[C@@H]32)C1,0.369%,-0.0357%,-0.259%,0.906%,2.75%,-0.409%,-1.27%,-0.864%,-0.189%,-0.391%
N#CC(c1ccc(Cl)cc1)c1c(Cl)cc(-n2ncc(=O)[nH]c2=O)cc1Cl (stereo not given),-3.67%,-2.44%,-2.85%,-2.54%,-2.75%,-3.94%,-1.15%,-2.27%,-3.68%,0.254%
CC(=O)OCC(=O)NCCCOc1cccc(CN2CCCCC2)c1,-1.28%,1.04%,-1.47%,-0.989%,-1.44%,0.942%,-4.85%,-2.05%,-0.427%,-1.04%
Nc1c2c(nc3ccccc13)CCCC2,-2.45%,1.21%,-2.4%,-0.673%,-0.0323%,-0.396%,-4.73%,1.29%,-2.15%,-0.353%
CCOC(=O)[C@H](CCc1ccccc1)N[C@@H](C)C(=O)N1C(=O)N(C)C[C@H]1C(=O)O,-1.26%,0.599%,-0.344%,-0.304%,-1.03%,-1.84%,1.56%,-1.04%,-1.53%,1.71%
CCN[C@@H]1C[C@H](N)[C@@H](O[C@H]2OC(CN)=CC[C@H]2N)[C@H](O)[C@H]1O[C@H]1OC[C@](C)(O)[C@H](NC)[C@H]1O,0.443%,3.8%,2.72%,2.1%,2.39%,-0.182%,8.55%,3.28%,2.97%,2.03%

Structure (SMILES),growth inhibition (DIPGX29),growth inhibition (DIPGX37),growth inhibition (DIPGX7),growth inhibition (DIPGX9),growth inhibition (HGGX39),growth inhibition (HGGX6),growth inhibition (HNSC),growth inhibition (SUDIPGIV),growth inhibition (SUDIPGVI),growth inhibition (SUDIPGXIII)
N=C(N=C(N)N)N1CCOCC1,0.894%,3.09%,0.853%,1.87%,2.32%,0.804%,0.723%,-0.801%,2.92%,-0.103%
N#C[C@@H]1C[C@@H]2C[C@@H]2N1C(=O)[C@@H](N)C12CC3CC(CC(O)(C3)C1)C2,2.2%,1.41%,1.21%,0.435%,5.53%,2.65%,8.15%,7.37%,2.7%,7.88%
Oc1ncnc2[nH]ncc12,-2.33%,-1.9%,-0.64%,-2.61%,-3.77%,-3.6%,-5.63%,-3.97%,-6.47%,0.643%
O=C(Nc1c(Cl)cncc1Cl)c1ccc(OC(F)F)c(OCC2CC2)c1,2.05%,4.42%,2.92%,2.71%,4.08%,2.51%,2.92%,7.2%,6.56%,-0.978%
CN(C)CCOC(c1ccccc1)c1ccccc1,-3.3%,-0.629%,-0.0174%,-1.77%,-3.3%,-2.72%,2.53%,-1.12%,-3.73%,-1.22%
Cc1nnc(NS(=O)(=O)c2ccc(N)cc2)s1,2.52%,1.32%,1.72%,2.78%,0.783%,-1.19%,44.8%,2.1%,1.77%,-1.87%
CO/N=C(\C(=O)N[C@@H]1C(=O)N2C(C(=O)OCOC(=O)C(C)(C)C)=C(/C=C\c3scnc3C)CS[C@H]12)c1csc(N)n1,-0.112%,1.84%,0.192%,-1.35%,1.82%,-1.1%,0.492%,0.557%,0.818%,-0.304%
CCCCCCCCCCCC[N+](C)(C)CCOc1ccccc1,59%,58.8%,53.9%,57.2%,62.1%,56.8%,55.6%,55.7%,63.2%,70.1%
CC(=O)O[C@]1(C(C)=O)CC[C@H]2[C@@H]3C[C@H](C)C4=CC(=O)C=C[C@]4(C)[C@@]3(F)[C@@H](O)C[C@@]21C,1.69%,3.28%,0.393%,5.69%,4.16%,-1.08%,0.0126%,-1.42%,3.88%,1.16%
CN1CCC(=C2c3ccccc3C=Cc3ccccc32)CC1,1.58%,-0.405%,-0.277%,2.34%,7.18%,-0.0199%,1.09%,3.58%,1.48%,1.93%
O=C1[C@@H]2[C@H]3CC[C@H](C3)[C@@H]2C(=O)N1C[C@@H]1CCCC[C@H]1CN1CCN(c2nsc3ccccc23)CC1,-3.28%,0.212%,1.18%,-1.28%,2.33%,1.59%,2.62%,-0.0151%,0.346%,2.16%
CC(C[N+](C)(C)C)OC(N)=O (stereo not given),-2.19%,0.0509%,-1.77%,0.0426%,-1.35%,-2.06%,-4.04%,-1.69%,-2.52%,0.126%
O=C(Nc1ccccc1)OCC(CN1CCCCC1)OC(=O)Nc1ccccc1 (stereo not given),-1.04%,-3.49%,-0.617%,-1.45%,-2.3%,-1.35%,9.66%,-3.64%,-7.72%,1.16%
CO/N=C(\C(=O)N[C@@H]1C(=O)N2C(C(=O)O)=C(CSC(=O)c3ccco3)CS[C@H]12)c1csc(N)n1,-1.65%,1.16%,-1.04%,-0.83%,0.968%,-1.16%,-1.6%,1.14%,-0.598%,0.953%
COc1cc(NC(C)CCCN)c2ncccc2c1 (stereo not given),19.8%,14%,29.6%,24.2%,13%,25.5%,66.1%,25.4%,28.3%,11.9%
C[N+](C)(C)CCCCCC[N+](C)(C)C,-5.28%,-1.26%,0.491%,-2.94%,-1.88%,-5.38%,11.7%,-2.32%,-9.56%,0.369%
O=NN(CCCl)C(=O)NC1CCCCC1,0.207%,0.604%,3.11%,1.74%,2.6%,0.392%,8.64%,0.873%,2.64%,0.32%
O=C(O)CCNC(=O)c1ccccc1,0.362%,2.48%,0.618%,0.575%,0.895%,0.906%,-1.4%,0.839%,1.57%,1.01%
COc1c(N2C[C@@H]3CCCN[C@@H]3C2)c(F)cc2c(=O)c(C(=O)O)cn(C3CC3)c12,0.967%,2.87%,5.33%,1.28%,3.99%,2.07%,2.61%,0.935%,2.05%,-1.1%
CC(C)[C@H](N)C(=O)OCCOCn1cnc2c(=O)nc(N)[nH]c21,0.298%,0.698%,-1.22%,1.11%,0.616%,1.05%,-0.55%,-0.767%,0.129%,1.61%
O=c1c(-c2ccc(O)cc2)coc2cc(O)ccc12,-1.42%,-0.456%,-0.191%,-0.874%,1.36%,-0.307%,-2.12%,-0.853%,-1.44%,0.974%
